# Most compounds without a hit are left out; they make up all but 1.3% or so of the library.
# Gli-Sufu antag: Gli-Sufu pathway antagonists, primary screen, luciferase luminescence, Sufu-KO-LIGHT cells, uHTS; Sufu-KO-LIGHT fibroblasts, Gli luciferase reporter luminescence; inhibition, % at 5 µM; 0.74% of 340,000 active; AID 588413, 2011;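 active = inhibition above about 55%, limit read from the data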;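 note: 0% = DMSO-treated cells and 100% = wells with medium but no cells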
# COUP-TFII inh: NR2F2 transcriptional activity inhibitors, primary screen, cell-based, luciferase reporter, HEK293T, luminescence | COUP transcription factor 2 (Homo sapiens), P24468 | HEK293T NGFI-A luciferase reporter | inhibition, % at 8.6 µM | 0.7% of 370,000 active;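 active = inhibition above a per-plate cutoff, mean inhibition of test wells between control levels plus 3 SD, cut at about 38% in these data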;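 note: cells cotransfected with COUP-TFII expression vector driving the NGFI-A reporter; 0% = median of COUP-TF2 test wells and 100% = reporter-only cells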
# NR5A2 inv ag: LRH-1 (NR5A2) inverse agonists, primary screen, cell-based, luminescence, HEK293T, StAR-luciferase reporter | Nuclear receptor subfamily 5 group A member 2 (Homo sapiens), O00482 | LRH-1 transfected, 24 h | inhibition, % at 3.6 µM | 0.13% of 360,000 active;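 active = inhibition above the mean inhibition of all tested compounds plus 3 SD, cut at about 73% in these data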;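 note: 0% = DMSO wells and 100% = reporter-only cells lacking LRH-1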
# SRC3 inh: SRC3 coactivator transcriptional activity inhibitors, primary screen, cell-based, luminescence. HEK293 GAL4-SRC3 luciferase reporter. inhibition, % at 3.6 µM. 0.17% of 360,000 active. AID 588352, 2011;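 active = inhibition above a per-campaign cutoff, the mean of all compounds plus 3 SD, cut at about 60% in these data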;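 note: 0% = DMSO-treated cells and 100% = gossypol-treated cells at 36 µM; higher means less SRC3-driven luciferase light from the GAL4 reporter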
# SRC2 inh: inhibition of GAL4-SRC2 driven luciferase reporter, primary screen, SRC2 inhibitor project, cell-based, luminescence | HEK293 GAL4-SRC2 luciferase reporter | inhibition, % at 9 µM | 0.17% of 370,000 active | Nuclear receptor coactivator 2 (Homo sapiens), Q15596;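 active = inhibition above the mean inhibition of all tested compounds plus 3 SD, set per campaign, cut at about 52% in these data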;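 note: 0% = DMSO treated cells and 100% = cells given Gossypol at 36 µM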
# NCOA1 inh: SRC1 coactivator transcriptional activity inhibitors, primary screen, cell-based, luminescence. Nuclear receptor coactivator 1 (Homo sapiens), Q15788. AID 588354, 2011. 0.12% of 360,000 active. inhibition, % at 3.6 µM. HEK293 GAL4-SRC1 luciferase reporter;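 active = inhibition above the campaign mean plus 3 SD, with each screening campaign given its own cutoff, cut at about 60% in these data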;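 note: 0% = DMSO treated cells and 100% = gossypol at 36 µM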
# Gli-Sufu confirm: Gli-SUFU pathway antagonists, confirmation, single concentration, luciferase luminescence, Sufu-KO-LIGHT cells; shares compounds with Gli-Sufu antag; Gli luciferase reporter; inhibition, % at 5 µM; 40% of 2,500 active;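 active = mean inhibition at 5 µM reaching about 45%, limit read from the data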;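 note: plate controls were DMSO-treated cells for no effect and wells lacking cells for full effect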
# SufuKO cytotox: cytotoxicity in Sufu-KO-LIGHT cells, confirmation, cytotoxicity control for Gli-SUFU antagonist project, cell-based, ATP luminescence, single concentration; shares compounds with Gli-Sufu antag; cytotoxicity, % at 5 µM; 32% of 2,500 active;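 active = mean cytotoxicity at 5 µM above about 25%, limit read from the data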;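 note: cells exposed to compound overnight for roughly 16 to 18 hours; plate controls were DMSO wells with cells for no effect and medium without cells for full effect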
# Wnt3a counter: Wnt3a reporter signal inhibition, confirmation, counter-screen for Gli-SUFU antagonist project, Wnt-LIGHT cells, luminescence, single concentration. shares compounds with Gli-Sufu antag. Wnt3a-driven luciferase reporter. inhibition, % at 6.25 µM. 20% of 2,500 active. AID 651995, 2013;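 active = mean inhibition above about 25%, limit read from the data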
# Gal4-VP16 ctr: Gal4-VP16 luciferase reporter inhibitors, counter-screen for COUP-TFII antagonist project, cell-based, luminescence, HEK293 | shares compounds with COUP-TFII inh | inhibition, % at 8.5 µM | 25% of 2,500 active | AID 687007, 2013; in the data active = inhibition above about 13%
# COUP-TFII conf: NR2F2 transcriptional activity inhibitors, confirmation, cell-based, luciferase reporter, HEK293, triplicate; inhibition, % at 8.5 µM; 45% of 2,500 active; HEK293 NGFI-A luciferase reporter, luminescence; shares compounds with COUP-TFII inh;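 active = mean inhibition over three repeats above a set limit taken from the earlier primary screen, cut at about 38% in these data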;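 note: 100% = cells given the luciferase reporter alone without the COUP-TF2 vector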
# * hit, by the source's call; . = not tested or not shown; ! = repeats disagree.
SMILES,Gli-Sufu antag,COUP-TFII inh,NR5A2 inv ag,SRC3 inh,SRC2 inh,NCOA1 inh,Gli-Sufu confirm,SufuKO cytotox,Wnt3a counter,Gal4-VP16 ctr,COUP-TFII conf
COc1ccc(CC2C(=O)NC(C)C(=O)N(C)C3C(=O)N(C)C(Cc4ccc(O)c(c4)Oc4ccc(cc4)C3O)C(=O)NC(C)C(=O)NC(C)C(=O)N2C)cc1 (configuration not stated),93*,89*,99*,94*,75*,96*,96*,87*,105*,27*,91*
COc1cc2c(cc1OC)[C@@H]1C(=O)c3ccc4c(c3O[C@@H]1CO2)C[C@H](C(C)C)O4,83*,67*,45,20,24,10,85*,42*,53*,3,63*
CC(=O)c1c(C)n(C2CCCCC2)c2ccc(O)cc12,-18,51*,38,69*,25,73*,.,.,.,17*,20
CC(C)(C)OC(=O)NCCCCC(N)[P+](=O)O (configuration not stated),.,-13,.,.,14,.,.,.,.,.,.
CC[n+]1c(/C=C/C=C/c2ccc(N(C)C)cc2)sc2ccccc21,87*,79*,59,62*,-21,34,.,.,.,23*,82*
CCOC(=O)C1(CCc2ccccc2)CCN(Cc2csc(C(C)=O)c2)CC1,53,20,13,18,12,15,22,2,-46,.,.
Cc1cc(/C=C2\C(=O)NC(=O)N(c3ccc(Cl)cc3)C2=O)c(C)n1-c1sc2c(c1C#N)CCCC2,53,-1,-11,18,3,19,55*,47*,-39,.,.
CCOc1ccc(-c2cc(C)[n+](CCO)c(-c3ccc(OCC)cc3)c2)cc1,64*,8,20,20,-9,-7,60*,34*,-47,.,.
COc1cc2c(cc1OC)C1C(=O)c3ccc4c(c3OC1CO2)CC(C(C)C)O4 (configuration not stated),85*,73*,45,20,24,31,89*,47*,37*,-1,69*
CCOC(=O)CC[C@@H]1CC[C@]2(CCCN(Cc3cccnc3)C2)O1,.,-12,.,.,9,.,.,.,.,.,.
CC[C@@H](O)C[C@H]1CCC[C@@]2(C[C@@H]3OC(=O)/C=C/[C@@](C)(O)[C@@H](O)[C@H](C)[C@@H](O)[C@H](OC4CCC(N(C)C)C(C)O4)[C@@H](O)[C@](C)(O)CCCCC/C=C/[C@@H]4CC(C)(C)O[C@@]4(O)C[C@H](O2)[C@H]3C)O1 (some centres not stated),89*,80*,92*,73*,-17,69*,89*,20,22,3,73*
O=c1[nH]c2ccccc2n1C1CCN(C(CCc2ccccc2)c2nnnn2-c2ccc3c(c2)OCCO3)CC1 (configuration not stated),.,4,31,60,21,-17,.,.,.,.,.
CCOC(=O)C(O)(c1ccc(NC(=S)NC(=O)c2ccc(Cl)cc2Cl)c(C)c1)C(F)(F)F (configuration not stated),20,38*,5,24,22,23,.,.,.,-4,19
O=C(CN1C(=O)[C@@H](Cc2ccc(O)cc2)N=C(c2ccccc2)c2ccccc21)NC1CCCCC1,.,-2,.,.,7,.,.,.,.,.,.
O=C(Nc1ccccc1)N1Cc2cc(Br)ccc2-n2nncc2C1,.,1,.,.,10,.,.,.,.,.,.
C[C@@H]1C[C@@H]([C@H](O)CC2CC(=O)NC(=O)C2)C(=O)[C@@H](C)C1,64*,87*,103*,93*,70*,93*,.,.,.,-2,67*
CCC(C)C1NC(=O)C(NC(=O)C(CC(C)C)N(C)C(=O)C2CCCN2C(=O)C(C)O)C(C)OC(=O)C(Cc2ccc(OC)cc2)N(C)C(=O)C2CCCN2C(=O)C(CC(C)C)NC(=O)[C@H](C)C(=O)[C@H](C(C)C)OC(=O)CC1O (some centres not stated),90*,91*,97*,94*,78*,95*,.,.,.,21*,88*
Cc1nc(-c2cccc(CN(C)C(=O)Oc3ccc([N+](=O)[O-])cc3)c2)no1,.,7,22,.,8,.,.,.,.,.,.
N#CC1c2ccccc2-n2nncc2CN1C(=O)c1cccnc1 (configuration not stated),.,-11,.,.,20,.,.,.,.,.,.
CN1C(=O)C(=Cc2ccccc2OCc2ccc(Cl)cc2)C(=O)N(C)C1=O,-13,-11,-44,-22,-4,-4,.,.,.,.,.
CC(C)C(C(=O)NC(C)(C)C)N1C(=O)CN=C(c2ccccc2)c2ccccc21 (configuration not stated),.,12,.,.,-1,.,.,.,.,.,.
Cc1ccccc1[N+](=O)[O-],14,0,-5,4,19,6,.,.,.,.,.
CC(NC(=O)OC1CC2CCC1(C)C2(C)C)P(=O)(Oc1ccccc1)Oc1ccccc1 (configuration not stated),.,-10,.,.,.,.,.,.,.,.,.
C=C1C(=O)OC2C1CCC(C)C1(O)C=CC(=O)C21C (configuration not stated),-23,-5,-51,-14,-7,-54,.,.,.,.,.
OC(c1ccccc1)(c1ccc(Cl)cc1)C1CN2CCC1CC2 (configuration not stated),58*,5,9,27,-16,9,27,22,-44,.,.
CC(C)(C)c1ccc(CSc2cnn(C(C)(C)C)c(=O)c2Cl)cc1,78*,71*,44,12,10,31,86*,44*,29*,4,61*
COC(=O)C1=C(c2ccc(OC(F)(F)F)cc2)C[C@@H]2CC[C@H]1N2C(=O)NCc1ccco1,.,11,.,.,10,.,.,.,.,.,.

# Assay outcomes (PubChem)
